Experimental data reported in paper PMC11006913.
Changes are numbered by the printed parent chain.

What was measured:
Experiment in all cases: PBM; 200 nM protein, PBS
Settings in all cases: dsDNA, one strand shown
CRX [1] = biological target: CRX (Homo sapiens, UniProt O43186 26-111)
SIX6 = biological target: T1, SIX6 (Homo sapiens, UniProt O95475 114-200, T165P)
T1 sequence: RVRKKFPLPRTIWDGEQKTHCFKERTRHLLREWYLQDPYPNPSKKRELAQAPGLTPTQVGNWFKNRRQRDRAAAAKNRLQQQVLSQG

CRX [2] = biological target: CRX (Homo sapiens, UniProt O43186 26-111, E42D)
Chain of CRX (Homo sapiens, UniProt O43186 26-111, E42D) (O43186 26-111 E42D): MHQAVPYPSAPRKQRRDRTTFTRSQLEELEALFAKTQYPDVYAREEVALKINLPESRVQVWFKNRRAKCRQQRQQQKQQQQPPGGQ

CRX [3] = biological target: CRX (Homo sapiens, UniProt O43186 26-111, R41L)
Chain of CRX (Homo sapiens, UniProt O43186 26-111, R41L) (O43186 26-111 R41L): as the sequence (O43186 26-111 E42D) above, with R16L, D17E counted along it

HOXA2 [4] = biological target: HOXA2 (Homo sapiens, UniProt O43364 129-215, R185T)
Chain of HOXA2 (Homo sapiens, UniProt O43364 129-215, R185T) (O43364 129-215 R185T): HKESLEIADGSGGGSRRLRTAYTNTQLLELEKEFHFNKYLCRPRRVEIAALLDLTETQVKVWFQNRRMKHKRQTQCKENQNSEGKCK

PITX2 = PITX2 (Homo sapiens, UniProt Q99697 72-157)
HOXA2 [5] = biological target: HOXA2 (Homo sapiens, UniProt O43364 129-215, Y150S)
Chain of HOXA2 (Homo sapiens, UniProt O43364 129-215, Y150S) (O43364 129-215 Y150S): as the sequence (O43364 129-215 R185T) above, with Y22S, T57R counted along it

HOXA2 [6] = biological target: HOXA2 (Homo sapiens, UniProt O43364 129-215)
Chain of HOXA2 (Homo sapiens, UniProt O43364 129-215) (O43364 129-215): as the sequence (O43364 129-215 R185T) above, with T57R counted along it

VENTX = biological target: T2, VENTX (Homo sapiens, UniProt O95231 78-163, Y115F)
T2 sequence: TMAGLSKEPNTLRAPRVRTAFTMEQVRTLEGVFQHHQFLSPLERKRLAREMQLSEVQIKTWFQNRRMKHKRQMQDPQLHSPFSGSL

HOXA2 [7] = biological target: HOXA2 (Homo sapiens, UniProt O43364 129-215, R185K)
Chain of HOXA2 (Homo sapiens, UniProt O43364 129-215, R185K) (O43364 129-215 R185K): as the sequence (O43364 129-215 R185T) above, with T57K counted along it

HOXA7 [8] = biological target: HOXA7 (Homo sapiens, UniProt P31268 116-202)
Chain of HOXA7 (Homo sapiens, UniProt P31268 116-202) (P31268 116-202): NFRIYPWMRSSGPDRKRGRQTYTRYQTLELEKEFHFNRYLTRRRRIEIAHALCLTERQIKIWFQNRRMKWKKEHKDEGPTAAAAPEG

HOXA7 [9] = biological target: HOXA7 (Homo sapiens, UniProt P31268 116-202, W177C)
Chain of HOXA7 (Homo sapiens, UniProt P31268 116-202, W177C) (P31268 116-202 W177C): as the sequence (P31268 116-202) above, with W62C counted along it

PRRX1 [10] = biological target: PRRX1 (Homo sapiens, UniProt P54821 80-166, F113S)
Chain of PRRX1 (Homo sapiens, UniProt P54821 80-166, F113S) (P54821 80-166 F113S): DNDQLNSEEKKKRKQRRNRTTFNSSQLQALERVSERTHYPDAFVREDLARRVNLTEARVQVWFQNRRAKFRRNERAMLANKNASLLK

PRRX1 [11] = biological target: PRRX1 (Homo sapiens, UniProt P54821 80-166)
Chain of PRRX1 (Homo sapiens, UniProt P54821 80-166) (P54821 80-166): as the sequence (P54821 80-166 F113S) above, with S34F counted along it

PAX4 [12] = biological target: T3, PAX4 (Homo sapiens, UniProt O43316 9-242, R200K)
T3 sequence: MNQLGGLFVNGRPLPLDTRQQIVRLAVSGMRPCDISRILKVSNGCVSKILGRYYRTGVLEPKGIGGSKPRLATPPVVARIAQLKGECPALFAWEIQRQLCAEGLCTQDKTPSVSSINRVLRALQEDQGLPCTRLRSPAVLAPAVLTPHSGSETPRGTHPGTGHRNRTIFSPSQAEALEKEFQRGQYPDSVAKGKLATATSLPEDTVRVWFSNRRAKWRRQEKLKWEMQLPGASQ

PAX4 [13] = biological target: T4, PAX4 (Homo sapiens, UniProt O43316 9-242)
T4 sequence: T3 sequence with K192R

NKX2-6 [14] = biological target: T5, NKX2-6 (Homo sapiens, UniProt A6NCS4 118-204)
T5 sequence: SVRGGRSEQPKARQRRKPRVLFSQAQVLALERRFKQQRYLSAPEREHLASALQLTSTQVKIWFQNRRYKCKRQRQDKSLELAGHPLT

PAX4 [15] = biological target: T6, PAX4 (Homo sapiens, UniProt O43316 9-242, R200Q)
T6 sequence: T3 sequence with K192Q

PAX4 [16] = biological target: T7, PAX4 (Homo sapiens, UniProt O43316 9-242, F177V)
T7 sequence: T3 sequence with F169V, K192R

PAX4 [17] = biological target: T8, PAX4 (Homo sapiens, UniProt O43316 9-242, F177Y)
T8 sequence: T3 sequence with F169Y, K192R

NKX2-6 [18] = biological target: T9, NKX2-6 (Homo sapiens, UniProt A6NCS4 118-204, F151L)
T9 sequence: T5 sequence with F34L

PAX4 [19] = biological target: T10, PAX4 (Homo sapiens, UniProt O43316 9-242, R227W)
T10 sequence: T3 sequence with K192R, R219W

Chain of CRX (Homo sapiens, UniProt O43186 26-111) (O43186 26-111): as the sequence (O43186 26-111 E42D) above, with D17E counted along it

Sequence: GCGGATCA
- binding signal (CRX [1]): 11.3 upbm affinity estimate (log intensity, higher = more binding, comparable within an allelic series)
- binding signal (SIX6): 9.3 upbm affinity estimate (log intensity, higher = more binding, comparable within an allelic series)
- binding signal (CRX [2]): 11.2 upbm affinity estimate (log intensity, higher = more binding, comparable within an allelic series)
- binding signal (CRX [3]): 10.8 upbm affinity estimate (log intensity, higher = more binding, comparable within an allelic series)

Sequence: AGGATTAG
- binding signal (CRX [1]): 13.5 upbm affinity estimate (log intensity, higher = more binding, comparable within an allelic series)
- binding signal (HOXA2 [4]): 9.36 upbm affinity estimate (log intensity, higher = more binding, comparable within an allelic series)
- binding signal (CRX [2]): 13.5 upbm affinity estimate (log intensity, higher = more binding, comparable within an allelic series)
- binding signal (PITX2): 13.2 upbm affinity estimate (log intensity, higher = more binding, comparable within an allelic series)
- binding signal (HOXA2 [5]): 10.7 upbm affinity estimate (log intensity, higher = more binding, comparable within an allelic series)
- binding signal (CRX [3]): 13.3 upbm affinity estimate (log intensity, higher = more binding, comparable within an allelic series)
- binding signal (HOXA2 [6]): 9.15 upbm affinity estimate (log intensity, higher = more binding, comparable within an allelic series)

Sequence: GTGATTAA
- binding signal (CRX [1]): 12.3 upbm affinity estimate (log intensity, higher = more binding, comparable within an allelic series)
- binding signal (VENTX): 11.5 upbm affinity estimate (log intensity, higher = more binding, comparable within an allelic series)
- binding signal (HOXA2 [4]): 12.7 upbm affinity estimate (log intensity, higher = more binding, comparable within an allelic series)
- binding signal (CRX [2]): 12.2 upbm affinity estimate (log intensity, higher = more binding, comparable within an allelic series)
- binding signal (HOXA2 [7]): 13.2 upbm affinity estimate (log intensity, higher = more binding, comparable within an allelic series)
- binding signal (CRX [3]): 11.7 upbm affinity estimate (log intensity, higher = more binding, comparable within an allelic series)

Sequence: ACTTTATC
- binding signal (CRX [1]): 10.6 upbm affinity estimate (log intensity, higher = more binding, comparable within an allelic series)
- binding signal (CRX [2]): 10.4 upbm affinity estimate (log intensity, higher = more binding, comparable within an allelic series)

Sequence: GATTAACA
- binding signal (CRX [1]): 12.9 upbm affinity estimate (log intensity, higher = more binding, comparable within an allelic series)
- binding signal (CRX [2]): 12.5 upbm affinity estimate (log intensity, higher = more binding, comparable within an allelic series)

Sequence: GACCGACA
- binding signal (CRX [1]): 8.43 upbm affinity estimate (log intensity, higher = more binding, comparable within an allelic series)
- binding signal (HOXA7 [8]): 8.51 upbm affinity estimate (log intensity, higher = more binding, comparable within an allelic series)
- binding signal (CRX [2]): 8.36 upbm affinity estimate (log intensity, higher = more binding, comparable within an allelic series)
- binding signal (HOXA7 [9]): 8.57 upbm affinity estimate (log intensity, higher = more binding, comparable within an allelic series)
- binding signal (CRX [3]): 8.31 upbm affinity estimate (log intensity, higher = more binding, comparable within an allelic series)

Sequence: ACTGCGTG
- binding signal (CRX [1]): 8.27 upbm affinity estimate (log intensity, higher = more binding, comparable within an allelic series)
- binding signal (PRRX1 [10]): 9.32 upbm affinity estimate (log intensity, higher = more binding, comparable within an allelic series)
- binding signal (CRX [2]): 8.35 upbm affinity estimate (log intensity, higher = more binding, comparable within an allelic series)
- binding signal (CRX [3]): 8.29 upbm affinity estimate (log intensity, higher = more binding, comparable within an allelic series)
- binding signal (PRRX1 [11]): 9.57 upbm affinity estimate (log intensity, higher = more binding, comparable within an allelic series)

Sequence: CCGGGGCG
- binding signal (CRX [1]): 8.1 upbm affinity estimate (log intensity, higher = more binding, comparable within an allelic series)
- binding signal (HOXA2 [4]): 7.04 upbm affinity estimate (log intensity, higher = more binding, comparable within an allelic series)
- binding signal (CRX [2]): 8.23 upbm affinity estimate (log intensity, higher = more binding, comparable within an allelic series)
- binding signal (HOXA2 [7]): 10 upbm affinity estimate (log intensity, higher = more binding, comparable within an allelic series)
- binding signal (HOXA2 [5]): 10.3 upbm affinity estimate (log intensity, higher = more binding, comparable within an allelic series)
- binding signal (CRX [3]): 8.38 upbm affinity estimate (log intensity, higher = more binding, comparable within an allelic series)
- binding signal (HOXA2 [6]): 7 upbm affinity estimate (log intensity, higher = more binding, comparable within an allelic series)

Sequence: CCGGTCCC
- binding signal (CRX [1]): 8.46 upbm affinity estimate (log intensity, higher = more binding, comparable within an allelic series)
- binding signal (PAX4 [12]): 9.29 upbm affinity estimate (log intensity, higher = more binding, comparable within an allelic series)
- binding signal (PAX4 [13]): 9.34 upbm affinity estimate (log intensity, higher = more binding, comparable within an allelic series)
- binding signal (CRX [2]): 8.54 upbm affinity estimate (log intensity, higher = more binding, comparable within an allelic series)
- binding signal (NKX2-6 [14]): 9.32 upbm affinity estimate (log intensity, higher = more binding, comparable within an allelic series)
- binding signal (PAX4 [15]): 9.4 upbm affinity estimate (log intensity, higher = more binding, comparable within an allelic series)
- binding signal (PAX4 [16]): 9.28 upbm affinity estimate (log intensity, higher = more binding, comparable within an allelic series)
- binding signal (PAX4 [17]): 9.27 upbm affinity estimate (log intensity, higher = more binding, comparable within an allelic series)
- binding signal (NKX2-6 [18]): 9.15 upbm affinity estimate (log intensity, higher = more binding, comparable within an allelic series)
- binding signal (PAX4 [19]): 9.3 upbm affinity estimate (log intensity, higher = more binding, comparable within an allelic series)
- binding signal (CRX [3]): 8.54 upbm affinity estimate (log intensity, higher = more binding, comparable within an allelic series)

Sequence: ACTATCCG
- binding signal (CRX [1]): 9.31 upbm affinity estimate (log intensity, higher = more binding, comparable within an allelic series)
- binding signal (CRX [2]): 9.26 upbm affinity estimate (log intensity, higher = more binding, comparable within an allelic series)
